Screening results deposited in PubChem BioAssay by several laboratories.
NLRP3 yeast inh: NALP3 inflammasome inhibitors in reconstituted yeast, primary screen, luminescence, uHTS; Yeast reconstituted NLRP3/ASC/caspase-1, beta-gal luminescence, 24 h; inhibition, % at 10 µM; 0.39% of 330,000 active;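 active = inhibition of 50% or more; inactive = inhibition below 50%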;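 note: plate controls were induced DMSO wells for no effect and uninduced yeast grown without galactose for full effect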
tim23-1 inh: growth inhibitors of tim23-1 mutant yeast, primary screen, luminescence, uHTS; 1.3% of 330,000 active; AID 463212, 2010; S. cerevisiae tim23-1 growth, BacTiter-Glo luminescence, 24 h; inhibition, % at 20 µM;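 active = growth inhibition of the mutant yeast at or above 50%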;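 note: temperature-sensitive mutant grown at 25 °C; plate controls were DMSO-treated mutant yeast for no effect and medium wells lacking yeast for full effect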
PfHsp90 yeast 2: growth inhibition of PfHsp90-expressing yeast, primary screen, antimalarial PfHsp90 inhibitor project, S. cerevisiae, BacTiter-Glo luminescence, single point, set 2; BacTiter-Glo ATP, 48 h; yeast lacking PDR1 and PDR3 efflux regulators; inhibition, % at 9.4 µM; 0.32% of 310,000 active; AID 504621, 2011;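 active = every replicate shows inhibition above about 80%, whatever the replicate mean, limit read from the data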;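 note: 0% = DMSO neutral controls and 100% = 20 µM radicicol positive controls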
TIM10 inh: growth inhibitors of isogenic TIM10 control yeast, primary screen, counter-screen for tim10-1 yeast inhibitor project, luminescence, uHTS; S. cerevisiae TIM10 strain growth, BacTiter-Glo luminescence, 24 h; inhibition, % at 10 µM; 1.4% of 330,000 active; AID 463195, 2010;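 active = inhibition of 40% or more at the single tested concentration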;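 note: wild-type TIM10 isogenic control strain grown at permissive 25 °C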
tim10-1 inh: growth inhibitors of tim10-1 mutant yeast, primary screen, luminescence, uHTS | inhibition, % at 20 µM | 2.2% of 330,000 active | S. cerevisiae tim10-1 ts strain growth, BacTiter-Glo, 24 h;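 active = inhibition of at least 40%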;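 note: mutant grown at 25 °C; 0% = DMSO wells with yeast and 100% = wells holding no yeast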
tim10 confirm: growth inhibitors of wild-type TIM10 yeast, confirmation, counter-screen for tim10-1 synthetic lethality project, single concentration, luminescence, S. cerevisiae; shares compounds with TIM10 inh; S. cerevisiae tim10 strain growth, BacTiter-Glo luminescence, 24 h; inhibition, % at 10 µM; 63% of 4,600 active;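 active = inhibition of yeast growth at or above a set limit in either of two replicates at 10 µM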;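 note: this counterscreen used the strain with wild-type TIM10; 0% = yeast with DMSO and 100% = medium wells lacking yeast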
Starred values were filed as active, the others as inactive. Shown are actives, neighbours in structure and some others; about 3.7% of the full set was active somewhere.

For COC(=O)C1=NN(C(=O)c2cccc(Br)c2)C(O)(c2ccc(Cl)cc2)C1 (stereo not drawn) the results were NLRP3 yeast inh 11, tim23-1 inh 22, PfHsp90 yeast 2 -11, TIM10 inh 45*, tim10-1 inh 35 and tim10 confirm 3.
Screening Cc1cccc(NC(=O)c2ccc3ccccc3n2)c1C returned NLRP3 yeast inh 11, tim23-1 inh 39, PfHsp90 yeast 2 -6, TIM10 inh 45*, tim10-1 inh 38 and tim10 confirm 32*.
For CCc1nn(CCCC(=O)N2CCc3ccccc3C2)c(=O)c2cc3occc3n12 the results were NLRP3 yeast inh 0, tim23-1 inh 12, PfHsp90 yeast 2 8, TIM10 inh 7 and tim10-1 inh 3.
For Cc1ccc(OCCCOc2cccc3cccnc23)cc1C the results were NLRP3 yeast inh 22, tim23-1 inh 49, PfHsp90 yeast 2 42, TIM10 inh 35 and tim10-1 inh 40.
Screening COc1ccccc1NC(=O)C(C)OC(=O)/C(=C/c1ccccc1)NC(C)=O (stereo not drawn) returned NLRP3 yeast inh 17, tim23-1 inh -7, PfHsp90 yeast 2 18, TIM10 inh -4 and tim10-1 inh -6.
`COc1ccc(-c2cc(-c3ccc(OC)cc3)[nH]n2)cc1` gave NLRP3 yeast inh 17, tim23-1 inh 44, PfHsp90 yeast 2 0, TIM10 inh 31 and tim10-1 inh 19.
For Cc1ccc2oc(=O)c3cc(C(=O)NCCCN4CCc5ccccc5C4)sc3c2c1 the results were NLRP3 yeast inh -8, tim23-1 inh 39, PfHsp90 yeast 2 5, TIM10 inh 55*, tim10-1 inh 33 and tim10 confirm 28.
`O=C(NCCCc1ccccc1)c1cccc(NC(=O)C2CCCCC2)c1` gave PfHsp90 yeast 2 4.
For COc1ccc2c(c1)CCCC21NC(=O)N(CC(=O)c2cc(F)ccc2F)C1=O (stereo not drawn) the results were NLRP3 yeast inh 16, tim23-1 inh 34, TIM10 inh 10 and tim10-1 inh 25.
`COc1ccc2[nH]c3c(c2c1)CCNC3=O` gave NLRP3 yeast inh 14, tim23-1 inh 12, PfHsp90 yeast 2 -5, TIM10 inh 12 and tim10-1 inh 4.
For Cc1c(C(=O)Nc2nc(-c3ccccn3)cs2)oc2ccccc12 the results were NLRP3 yeast inh 13, tim23-1 inh 42, PfHsp90 yeast 2 inconclusive, TIM10 inh 3 and tim10-1 inh 21.
`CC1Cc2ccccc2N1C(=O)COC(=O)c1ccc(Cl)c(S(=O)(=O)N2CCOCC2)c1` (stereo not drawn) gave NLRP3 yeast inh 20, tim23-1 inh 19, PfHsp90 yeast 2 7, TIM10 inh 17 and tim10-1 inh 11.
For CCCOc1cccc(C(=O)NC(=S)Nc2cccc(C(F)(F)F)c2)c1 the results were NLRP3 yeast inh 21, tim23-1 inh 23, PfHsp90 yeast 2 -8, TIM10 inh 41*, tim10-1 inh 17 and tim10 confirm 17.
For CCN(C[C@H]1N[C@@](C)(C(=O)OC)[C@H]2C(=O)N(Cc3ccccc3)C(=O)[C@@H]12)S(=O)(=O)c1ccc(C(C)(C)C)cc1 the results were NLRP3 yeast inh 8, tim23-1 inh 18, PfHsp90 yeast 2 10, TIM10 inh 90*, tim10-1 inh 21 and tim10 confirm 11.
O=C([C@H](Cc1ccc(O)cc1)n1cc(CCO)nn1)N1CCNCC1 was read as NLRP3 yeast inh 11, tim23-1 inh 9, PfHsp90 yeast 2 0, TIM10 inh -12 and tim10-1 inh 2.
`O=CN/C=C/c1cccc(O)c1` gave PfHsp90 yeast 2 -26.
N/C(=N/OC(=O)c1ccccc1Cl)c1nonc1N was read as NLRP3 yeast inh 22, tim23-1 inh 22, PfHsp90 yeast 2 58, TIM10 inh 17 and tim10-1 inh 24.
Screening O=C(Nc1cccc(F)c1)c1cc(S(=O)(=O)NCCC2=CCCCC2)ccc1F returned NLRP3 yeast inh 19, tim23-1 inh 39, PfHsp90 yeast 2 -15, TIM10 inh 42*, tim10-1 inh 34 and tim10 confirm -31.
COc1cc2cc(-c3ccc(OC)c(OC)c3C)nc(N)c2cc1OC was read as NLRP3 yeast inh 7, tim23-1 inh 4, TIM10 inh -15 and tim10-1 inh 10.
For Cc1cc(=O)oc2cc(OCC(=O)N3c4ccccc4NC(=O)C3(C)C)ccc12 the results were NLRP3 yeast inh -1, tim23-1 inh 1, PfHsp90 yeast 2 -6, TIM10 inh -6 and tim10-1 inh -10.
`COc1ccc(NC(=S)N/N=C2\CC(C)(C)Oc3ccc(O)cc32)cc1` gave NLRP3 yeast inh 6, tim23-1 inh 16, PfHsp90 yeast 2 -27, TIM10 inh 41*, tim10-1 inh 35 and tim10 confirm -11.
Screening CCOC(=O)N1CCN(C(=O)c2ccc3c(c2)N=C(CC)c2cc(C)ccc2S3)CC1 returned NLRP3 yeast inh 9, tim23-1 inh 30, PfHsp90 yeast 2 10, TIM10 inh 40*, tim10-1 inh 21 and tim10 confirm 6.
Screening O=C(N/N=C/c1ccc(-c2cccc(C(F)(F)F)c2)o1)c1cccc(F)c1 returned NLRP3 yeast inh -15, tim23-1 inh 27, PfHsp90 yeast 2 15, TIM10 inh 45*, tim10-1 inh 5 and tim10 confirm 39*.
`O=C(Nc1ccc2nc(-c3ccco3)[nH]c2c1)c1ccco1` gave NLRP3 yeast inh 19, tim23-1 inh 41, TIM10 inh 54*, tim10-1 inh 17 and tim10 confirm 37*.
Screening CCc1ccc(C(=O)NNc2ccccc2F)cc1 returned NLRP3 yeast inh 35, tim23-1 inh 10, PfHsp90 yeast 2 25, TIM10 inh -2 and tim10-1 inh -11.
Screening CCOC(=O)N1CCN(C(=O)/C(=C\c2ccc(SC)cc2)NC(=O)c2ccccc2)CC1 returned NLRP3 yeast inh 13, tim23-1 inh 13, PfHsp90 yeast 2 -16, TIM10 inh 16 and tim10-1 inh 15.
For c1csc(C2C3=C(Nc4ncnn42)c2ccccc2OC3)c1 (stereo not drawn) the results were NLRP3 yeast inh -4, tim23-1 inh 33, PfHsp90 yeast 2 -11, TIM10 inh 43*, tim10-1 inh 33 and tim10 confirm 15.
Screening C[C@@H]1CN([C@@H](C)CO)C(=O)c2cc(NS(C)(=O)=O)ccc2O[C@@H]1CN(C)S(=O)(=O)c1ccccc1 returned NLRP3 yeast inh 4, tim23-1 inh 16, PfHsp90 yeast 2 9, TIM10 inh 9 and tim10-1 inh 7.
